Results from ChEMBL document CHEMBL3988442, “University of Dundee, Small-Polar-MMV Screening Library” (2021).

biological target: T1, Aspartate--tRNA(Asp/Asn) ligase (Mycobacterium tuberculosis (strain ATCC 25618 / H37Rv)) (UniProt P9WFW3); experiment: Assay for Asp RNA synthetase-1 from Mycobacterium tuberculosis; type: functional; set-up: scale not given: in the data most compounds retested in dose-response had high values; conditions: 30 µM
T1 sequence (whole entry): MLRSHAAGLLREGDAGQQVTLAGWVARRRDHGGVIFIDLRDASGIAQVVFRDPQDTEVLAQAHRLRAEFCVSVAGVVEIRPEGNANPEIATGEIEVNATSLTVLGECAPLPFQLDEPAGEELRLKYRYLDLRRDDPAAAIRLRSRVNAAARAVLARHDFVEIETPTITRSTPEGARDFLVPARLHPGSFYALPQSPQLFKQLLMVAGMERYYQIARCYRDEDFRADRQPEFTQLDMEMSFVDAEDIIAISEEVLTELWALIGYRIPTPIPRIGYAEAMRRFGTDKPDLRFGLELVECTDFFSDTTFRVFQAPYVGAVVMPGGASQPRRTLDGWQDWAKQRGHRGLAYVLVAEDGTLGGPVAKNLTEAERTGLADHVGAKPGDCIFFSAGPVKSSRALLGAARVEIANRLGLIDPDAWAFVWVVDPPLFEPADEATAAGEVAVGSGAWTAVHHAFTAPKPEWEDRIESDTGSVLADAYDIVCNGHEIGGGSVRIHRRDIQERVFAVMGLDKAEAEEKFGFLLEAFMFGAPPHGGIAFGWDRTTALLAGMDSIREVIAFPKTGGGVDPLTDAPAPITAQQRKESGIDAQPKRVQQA

SMILES	Percent Effect [%]
CC(C)Nc1ccc2nc(C3CCN(C(C)C)CC3)nn2c1	-0.549
CCCC(Nc1c(C#N)c(=O)n(C)c(=O)n1C)c1ccc(F)cc1F (stereo not given)	-3.88
CS(=O)(=O)NCCCNC(=O)c1cccc(-n2cccc2)c1	-2.88
Fc1cccc(-c2nc(CN3CCCCC3Cn3cncn3)co2)c1 (stereo not given)	0.0286
O=C(NCCNc1ncccn1)C1CCN(C(=O)C2CC2)CC1	1.89
O=C(Cn1cc(I)cn1)Nc1cccnc1	1.95
O=C(C1=CCCC1)N1C[C@@H]2COC[C@]2(COc2cccnc2)C1	-3.68
Cc1cc(N2CCC(CC(N)=O)CC2)nc(-c2ccncc2)n1	6.11
c1cnn(CCNCc2nnc(C3CC3)o2)c1	-0.343
CN(C)CC1CSCCCN1C(=O)c1ccc(=O)[nH]c1 (stereo not given)	0.539
CC(C)(O)CN1CCN(C(=O)c2sccc2C2CC2)CC1	0.16
CN(C)C(=O)N[C@@H]1CN(Cc2ccc3c(c2)OCO3)[C@@H]2CCCO[C@@H]21	-0.291
Cc1ccccc1C1(C(=O)NCCN2CCCC2)CCOCC1	11.1
Cc1nc(CN2CCN(C(=O)c3ccn(C)c(=O)c3)CC2)cs1	4.03
Cc1ccc(C(=O)N2CCCC(C(=O)N3CCCCC3)C2)c(O)c1 (stereo not given)	-0.062
COc1cc(S(=O)(=O)N2CCCc3ccccc32)cc(C(=O)O)c1OC	7.13
O=C1N(CCCc2ccccc2)CCCC1(O)CNCc1ccccc1 (stereo not given)	4.53
Cc1nc(C)c(C(=O)NCCNC(=O)Cc2ccccc2)s1	-1.6
CC(=O)N1CCn2cc(CNC(=O)c3cccn3C)nc2C1	1.43
CNc1nc(CNC(=O)Nc2cccc(F)c2)cs1	-1.08
